Screens as filed in PubChem.
A selection: hits, their analogues and other compounds. The true share with any hit is near 2.3%.
FID counter: compounds displacing fluorescent DNA intercalator, primary screen, artefact control for HCV NS3 helicase inhibitor project, biochemical, FID fluorescence; actives 0.17% (n = 290,000); DNA fluorescent intercalator displacement; inhibition, % at 7.9 µM; AID 1845, 2009; in the data active = inhibition above about 37%;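 note: 0% = vehicle and 100% = reference compound; higher means more ethidium bromide displaced from hairpin DNA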
Rce1 inhib: yeast Rce1p protease inhibitors, primary screen, biochemical, fluorescence, cell-free homogeneous. yeast membranes, quenched prenylated peptide cleavage fluorescence. calls only. actives 0.27% (n = 290,000). AID 2563, 2010;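 active = fall in fluorescence gain of 50% or more versus controls, with final raw signal at or below 3038400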;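 note: plate controls were neutral control wells for no effect and wells lacking membranes for full effect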
PfM18AAP inh: PfM18AAP inhibitors, malaria aminopeptidase, primary screen, biochemical, QFRET, recombinant enzyme; H-Glu-NHMec fluorogenic cleavage; inhibition, % at 7.35 µM; M18 aspartyl aminopeptidase (Plasmodium falciparum 3D7); actives 1.2% (n = 290,000);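 active = inhibition above the campaign mean inhibition over all tested compounds plus 3 SD, cut at about 28% in these data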;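 note: 0% = plate median of test compound wells and 100% = 2 mM ZnCl2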
Kir21 inh: inhibitors of mouse Kir2.1 inward-rectifier potassium channel | B-score at 10 µM | HEK293-Kir2.1, FluxOR thallium flux fluorescence; active compounds read low | actives 0.85% (n = 310,000);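 active = fluorescence ratio B-score at or below minus 3 SD of library scores, with starting-brightness B-score within 2 SD, cut at about -4.2 in these data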;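 note: channel flux triggered by added potassium and thallium sulfate stimulus; B-score of peak minus minimum fluorescence over baseline after thallium stimulus; more negative B-score means stronger Kir2.1 block with less thallium influx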
Target sequence (P35561 whole entry, looked up): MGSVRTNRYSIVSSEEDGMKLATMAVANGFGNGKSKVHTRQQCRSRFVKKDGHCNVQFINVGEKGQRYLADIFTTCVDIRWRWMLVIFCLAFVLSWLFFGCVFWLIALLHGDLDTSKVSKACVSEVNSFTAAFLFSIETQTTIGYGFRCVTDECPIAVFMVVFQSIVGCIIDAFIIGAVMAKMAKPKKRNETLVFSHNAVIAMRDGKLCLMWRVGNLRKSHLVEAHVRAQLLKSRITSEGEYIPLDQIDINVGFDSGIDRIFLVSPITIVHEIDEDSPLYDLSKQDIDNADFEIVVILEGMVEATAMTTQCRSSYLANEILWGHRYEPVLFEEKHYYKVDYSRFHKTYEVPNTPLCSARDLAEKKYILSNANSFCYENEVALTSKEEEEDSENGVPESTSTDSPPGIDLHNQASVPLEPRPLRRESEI
Starred values were filed as active, the others as inactive.

What do the screens show for `CCN(c1cccc(C)c1)S(=O)(=O)c1cc2c3c(c1)CCC(=O)N3CCC2`?
Rce1 inhib: inactive; Kir21 inh: -5.8*

What do the screens show for `CCOC(=O)c1sc(NNC(=O)c2ccc(F)cc2)nc1C`?
FID counter: -9; Rce1 inhib: inactive; PfM18AAP inh: 28*; Kir21 inh: -1.2

What do the screens show for `NCC(c1ccccc1)(c1ccccc1)c1ccccc1`?
FID counter: 14; Rce1 inhib: inactive; PfM18AAP inh: -11; Kir21 inh: -4.8*

How did CC(C(=O)Nc1cc([N+](=O)[O-])ccc1Cl)N1CCN(c2ccc(O)cc2)CC1 (configuration not stated) do in these assays?
FID counter: -1; Rce1 inhib: inactive; PfM18AAP inh: 29*; Kir21 inh: 0.01

Results for COC(=O)C1=C(C)N(Cc2ccccc2)C(=NCCCCO)N[C@H]1CCc1ccccc1 ?
FID counter: 31; Rce1 inhib: inactive; PfM18AAP inh: 1; Kir21 inh: -5.1*

Results for CCOc1ccc(N(CC(=O)NC2CC3CCC2C3)S(=O)(=O)c2ccccc2)cc1 (configuration not stated) ?
FID counter: -40; Rce1 inhib: active; PfM18AAP inh: -4; Kir21 inh: -0.52

What do the screens show for `COc1ccccc1NCC(O)Cn1c2ccccc2c2ccccc21` (configuration not stated)?
FID counter: -8; PfM18AAP inh: 14; Kir21 inh: 0.09

What do the screens show for `O=C(Nc1cccc2ncccc12)c1cc([N+](=O)[O-])ccc1Cl`?
FID counter: 2; Rce1 inhib: inactive; PfM18AAP inh: -4; Kir21 inh: 0.81

How did O=S(=O)(NCc1csc(-c2cccs2)n1)c1cccc(C(F)(F)F)c1 do in these assays?
FID counter: -15; Rce1 inhib: inactive; PfM18AAP inh: -10; Kir21 inh: -11*

Results for COc1cc(C(=S)N2CCOCC2)cc(OC)c1OC(=O)c1ccc(F)cc1 ?
FID counter: -36; Rce1 inhib: inactive; PfM18AAP inh: 29*; Kir21 inh: 0.44

How did CC(=O)c1ccc(OCCCC(=O)NCCc2ccc(C(F)(F)F)cc2)cc1 do in these assays?
FID counter: -27; Rce1 inhib: inactive; PfM18AAP inh: 7; Kir21 inh: 0.64

What do the screens show for `CCS(=O)(=O)C1=NN2C(=N)/C(=C\c3ccc(OC(=O)c4ccco4)c(Br)c3)C(=O)N=C2S1`?
FID counter: 0; Rce1 inhib: inactive; PfM18AAP inh: 0; Kir21 inh: -6.1*

How did Cc1ccc(-n2c(Cn3ncc4ccccc4c3=O)n[nH]c2=S)cc1 do in these assays?
FID counter: -9; Rce1 inhib: inactive; PfM18AAP inh: 23; Kir21 inh: 1

What do the screens show for `CC(=O)c1cn(CC(=O)Nc2ccccc2C(F)(F)F)c2ccccc12`?
FID counter: -13; Rce1 inhib: inactive; PfM18AAP inh: -2; Kir21 inh: -0.01

Results for Cc1ccc(COc2ccsc2C(=O)O)cc1 ?
FID counter: -3; PfM18AAP inh: -5

What do the screens show for `Cc1cc(C)c(S(=O)(=O)/N=C2/C=C(Sc3ncn[nH]3)C(=O)c3ccccc32)cc1C`?
FID counter: -5; PfM18AAP inh: 40*

What do the screens show for `COc1ccc(C(=O)NCc2nnc(SCC(=O)Nc3cc(C)on3)o2)cc1OC`?
FID counter: -3; PfM18AAP inh: 30*; Kir21 inh: -1.9

What do the screens show for `c1cc2c(cc1C1=NNC(=NC3CC3)SC1)OCCO2`?
FID counter: -2; Rce1 inhib: inactive; PfM18AAP inh: 31*; Kir21 inh: 0.36

Results for CN(C)C(=O)c1cc(Cl)ccc1Sc1cc(Cl)ccc1Cl ?
FID counter: -26; Rce1 inhib: inactive; PfM18AAP inh: 11; Kir21 inh: -5.4*

How did CC(C)(C)[C@@H]1CCC(=O)N(CC[C@H](N=[N+]=[N-])c2ccccc2)CC1 do in these assays?
FID counter: -42; Rce1 inhib: inactive; PfM18AAP inh: -4; Kir21 inh: -1.2

Results for O=C(Nc1ccccc1)c1ccc(NCC2CCCO2)c(S(=O)(=O)N2CCOCC2)c1 (configuration not stated) ?
FID counter: 3; Rce1 inhib: inactive; PfM18AAP inh: -7; Kir21 inh: 1.3

What do the screens show for `CC(C)Cc1ccc(C(C)C(N)=NCCc2ccccc2)cc1` (configuration not stated)?
FID counter: 39*; Rce1 inhib: inactive; PfM18AAP inh: 14; Kir21 inh: -7.5*
